# Source: PubChem (National Center for Advancing Translational Sciences (NCATS))
# A selection: hits, their analogues and other compounds. The true share with any hit is near 8.9%.
# KB-V1 cytotox = KB-V1 MDR subline cytotoxicity; 400,000 compounds, 3.4% hits; Potency, µM (series often up to 46.1 µM), most hits filed as cytotoxic; KB-V1 MDR cells viability, CellTiter-Glo, 72 h; AID 1347076; further: potency means the concentration at half of the fitted maximal effect; on the % scale 0 is the no-effect control and ±100 the full control effect; nearly all actives have a fitted effect of over 60% in size
#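 Drug-selected KB-V1 cells, grown in DMEM lacking phenol red with 10% FBS, receive compound titrations; after three days at 37 degrees C, surviving cell ATP is quantified by CellTiter-Glo luminescence and responses normalized and curve-fitted.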
# SW480 rereplic = inducers of DNA re-replication in SW480 colon cancer cells. SW480 DNA re-replication, Hoechst DNA content imaging, 48 h. Potency, µM (highest dose often 46.1 µM), without a hit: top-dose re-replication activation, most hits filed as activators. 340,000 compounds, 1.8% hits. AID 624297; further: potency means the concentration at half of the fitted maximal effect; % of control where 0% means no effect; nearly all actives have a fitted effect of over 55% in size
#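 First, 250 cells per well were seeded. Next, compound or vehicle (23 nL) was pinned in, plates sat 48 hr at 37 C. Finally Hoechst was added for 40 min before fluorescence scanning.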
# MCF10A rerep = inducers of DNA re-replication in MCF 10A breast cells; MCF 10A DNA re-replication, Hoechst nuclear intensity, 48 h; Potency, µM (series often up to 46.1 µM), for the others: at the highest dose activity, positive = re-replication, actives largely listed as activators; 350,000 compounds, 2.9% hits; further: potency means the concentration at half of the fitted maximal effect; % of control where 0% means no effect; nearly all actives have a fitted effect of over 50% in size
# D3 antag = D3 dopamine receptor (human) antagonism; 360,000 compounds, 2.5% hits; P35462; D3R cells, DiscoveRx beta-arrestin luminescence, antagonist mode; hits give low values; max response, negative = inhibition, %; in the data active means max response below about -50%; inconclusive means no clear call, values can overlap the other calls; further: on the % scale 0 is the no-effect control and ±100 the full control effect
# Target sequence (P35462 whole entry, looked up): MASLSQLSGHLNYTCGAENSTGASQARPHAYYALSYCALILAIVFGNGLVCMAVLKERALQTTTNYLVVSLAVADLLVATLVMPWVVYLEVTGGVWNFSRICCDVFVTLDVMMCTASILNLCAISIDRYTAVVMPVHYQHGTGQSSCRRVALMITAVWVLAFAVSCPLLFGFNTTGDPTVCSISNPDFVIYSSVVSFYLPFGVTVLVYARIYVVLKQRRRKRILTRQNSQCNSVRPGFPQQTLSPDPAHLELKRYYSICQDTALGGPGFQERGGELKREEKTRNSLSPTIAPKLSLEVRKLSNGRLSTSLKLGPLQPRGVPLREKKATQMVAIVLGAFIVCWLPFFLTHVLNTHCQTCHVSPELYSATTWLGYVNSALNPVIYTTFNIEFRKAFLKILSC
#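 Cells expressing the human receptor were seeded at 1500 cells/well, incubated overnight at 37 degrees C in 5% CO2, then exposed to library compounds with dopamine controls for 90 minutes at 37 degrees C before luminescent detection.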
# KB-3-1 tox = KB-3-1 parental cell cytotoxicity. KB-3-1 viability, CellTiter-Glo ATP luminescence, 72 h. Potency, µM (doses to about 46.1 µM), usual class: cytotoxic. 400,000 compounds, 1.4% hits. AID 1347075; further: potency means the concentration at half of the fitted maximal effect; on the % scale 0 is the no-effect control and ±100 the full control effect; nearly all actives have a fitted effect of over 60% in size
#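 Using CellTiter-Glo luminescence, growth of non-resistant KB-3-1 adenocarcinoma cells is assessed 72 h after pin-tool compound addition at 37 °C. Normalized responses across the concentration series yield fitted curves.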
# D3 ag = D3 dopamine receptor (human) agonism. max activation, %. D3R DiscoveRx beta-arrestin cells, luminescence, 90 min. P35462. 410,000 compounds, 0.58% hits; in the data active means max activation above about 30%; further: 0% is about no effect
#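 Agonist mode: compounds and dopamine controls were applied to plated cells for 90 min at 37 degrees C after an overnight attachment at 1500 cells/well. Luminescent read-out followed 30 - 60 minutes at room temperature with DiscoveRx detection reagent.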
# * marks the source's active call; other numbers are inactive results; i = inactive; u = inconclusive; x = no result shown; [ ] = remark or other dose. Unless noted, the call rests on the fitted dose curve; in most records, active means well fitted curve in the direction sought with a large enough effect; inconclusive means small, poorly fitted or top-dose-only effect, or another doubt; inactive means no such curve, though single readings can be large; an effect the other way counts as inactive or inconclusive.
SMILES,KB-V1 cytotox,SW480 rereplic,MCF10A rerep,D3 antag,KB-3-1 tox,D3 ag
CC(=O)c1ccc(NC(=O)c2ccc3nc(-c4ccco4)c(-c4ccco4)nc3c2)cc1,i,u,u,1.1,i,-2.9
CCC1(c2ccc(F)cc2)NC(=O)N(CC(=O)NC2CCCC(C)C2C)C1=O (stereo not drawn),16.4µM*,0.1%,-1.8%,-8.5,i,-2.7
COc1ccc(C)cc1NC(=O)c1nnn(Cc2cccc(F)c2)c1N,i,19.5%,27.2%,u,u,-2.0
CCCCn1c(SCc2nnc(-c3ccccc3)o2)nc2c1c(=O)n(C)c(=O)n2C,2.59µM*,-5.3%,3.9%,-10.1,i,17.0
CCCCC/C=C/C1=CC(=O)C[C@H](c2ccc3c(c2)OCO3)C1,i,-2.3%,10.8%,-1.4,i,51.2*
CC(=O)NC1CC2CCCC(C1)N2CC(=O)NCc1ccc(F)cc1 (stereo not drawn),i,-8.6%,5.1%,22.2,i,-1.7
Oc1c(Br)cc(Br)cc1C=Nc1ccc2c(c1)OCCO2,i,-6.1%,-0.5%,-63.5*,i,-12.0
Clc1cccc(-c2csc(-c3nc(-c4ccc(Br)s4)cs3)n2)c1,i,x,x,x,i,1.5
CCOc1cc(C(=O)OCC(=O)c2c(N)n(C)c(=O)n(C)c2=O)cc(OCC)c1OCC,18.4µM*,-0.5%,3.3%,10.4,i,33.2*
N#C/C(=N\Nc1c(Cl)cccc1Cl)C(=O)NN,8.2µM*,-3.1%,-14.3%,u,14.6µM*,-14.0
O=S1(=O)CCOC[C@H](c2ccccc2)N1Cc1ccc(Cl)c(Cl)c1,i,x,x,x,u,x
CCCCCCCCc1nc(=S)[nH][nH]1,i,3.4%,3.9%,-67.4*,i,-1.9
Cc1cc(C)cc(NC(=O)C2CCN(S(=O)(=O)c3cn(C)cn3)CC2)c1,x,x,x,x,x,8.2
CC1=C(C(=O)Nc2cccc(F)c2)C2(CCCCCC2)OC1=O,i,x,x,x,i,-7.4
Oc1ccc2ccccc2c1/C=C/c1ccc2c(Br)cc(Br)c(O)c2n1,4.11µM*,18.4µM*,8.2µM*,-103.6*,u,-16.8
COc1ccccc1-c1cc(C(F)(F)F)nc(N2CCCC2)n1,i,18.5%,25.9µM*,-2.7,i,2.2
COc1ccccc1/C=C/C1(C(=O)NC2CCCC2)CC(=O)N1c1ccccc1 (stereo not drawn),3.66µM*,7.31µM*,9.2µM*,-11.4,3.66µM*,-3.7
Cc1ccc(-n2ncc3c(N4CCN(Cc5ccccc5)CC4)ncnc32)cc1,i,x,x,x,i,5.7
Clc1ccccc1N1CCN(Cc2ccco2)CC1,i,-3.3%,1.6%,-56.3*,i,-4.7
COc1ccccc1-c1cccc(-c2nc(C(=O)Nc3nccs3)cc3c2[C@@H](CCO)N(C(=O)CC2CC2)C3)c1,u,x,x,-2.5,i,0.4
COc1ccc(NC(=O)CCC2CCCCC2)cc1S(=O)(=O)N1CCCCC1,3.26µM*,0.8%,14.8%,0.0,5.17µM*,-1.0
C/C=C(/CCC1NCCc2c1[nH]c1ccccc21)[Si](C)(C)C (stereo not drawn),11.6µM*,u,u,3.7,18.4µM*,-15.1
Cc1oc(-c2ccc(Cl)cc2)nc1CN1CCCC(C(=O)NCc2ccc(Cl)cc2)C1 (stereo not drawn),i,x,x,x,i,-8.8
CC(=O)Nc1ccc(/C=C/c2nc3ccccc3s2)cc1,i,x,x,x,i,x
CCn1nc(C)c(C(=O)Nc2cc(Oc3ccc(Cl)cc3)cc([N+](=O)[O-])c2)c1C,u,u,8.2µM*,14.2,i,1.2
SMILES,KB-V1 cytotox,SW480 rereplic,MCF10A rerep,D3 antag,KB-3-1 tox,D3 ag
COc1ccc(-c2ccc(=O)n(Cc3ccccc3)n2)cc1,i,-1.3%,0.1%,2.1,i,-2.8
Cc1c(C(=O)N(C)Cc2ccccc2)oc2c(Cl)cccc12,u,21.2%,18.4µM*,-6.9,u,-9.2
Cc1nc2ccc(S(=O)(=O)NC(C(=O)NCc3ccc(Cl)cc3)C(C)C)cc2s1 (stereo not drawn),i,x,x,x,i,8.2
CC(C)NS(=O)(=O)c1ccc(OCC(=O)N2CCN(c3ccccc3)CC2)cc1,u,-9.7%,-2.1%,5.4,i,14.1
COc1ccc(S(=O)(=O)n2nc(OC(=O)c3cccs3)cc2N)cc1,i,-4.3%,6.3%,-26.7,i,-10.5
COCCc1nn2c(=O)cc(COC(=O)c3ccccc3C)nc2s1,x,x,x,x,x,6.8
Cc1c(/C=N\NC(=O)c2csc3ccccc23)cnn1C,u,20.6µM*,u,-0.6,u,-4.1
CN(C(=O)CO)c1c(I)c(C(=O)NCC(O)CO)c(I)c(C(=O)NCC(O)CO)c1I (stereo not drawn),x,x,x,x,x,7.1
O=S(=O)(c1ccc(Cl)s1)N1CCN(c2ncccn2)CC1,i,7.0%,18.4µM*,7.1,i,1.6
CCN1CCn2c3c(c4cc(C)ccc42)CCCC31 (stereo not drawn),i,-0.2%,13.2%,-5.5,i,-9.8
Cc1ccc(S(=O)(=O)N(CCc2ccccc2)CC(=O)Nc2cc(C)ccc2C)cc1,i,x,x,x,i,-30.6
O=C(c1ccc2c(c1)N(Cc1ccccc1)C(=O)c1ccccc1S2(=O)=O)N1CCN(c2ccccn2)CC1,x,x,x,x,x,7.5
CCc1ccc(NC(=O)C2(c3ccccc3)CC2(Cl)Cl)cc1 (stereo not drawn),i,u,23.1µM*,-29.5,i,-1.6
C=CCOc1ccc2nc(NC(=O)OC)[nH]c2c1,1.16µM*,1.3µM*,1.46µM*,u,0.651µM*,-3.8
COc1ccc(N2CCn3c2nc2c3c(=O)n(CCCc3ccccc3)c(=O)n2C)c(OC)c1,9.2µM*,0.3%,9.9%,29.5,u,2.7
COc1ccc(C(=O)OCC2CC(c3ccccc3)=NO2)cc1OC (stereo not drawn),i,-3.3%,3.2%,-11.4,i,-8.0
Cn1c(Cl)cnc1C1CC(=O)c2cc(Cl)ccc2O1 (stereo not drawn),u,10.3µM*,u,u,u,-6.0
CCn1c(=O)c2cc(S(=O)(=O)NCCOc3ccccc3)ccc2n(CC)c1=O,i,-11.3%,-5.3%,-22.9,i,5.5
Cc1cccc(OCCCOc2cccc3cccnc23)c1C,i,u,23.1µM*,-54.0*,u,4.9
COc1ccc(CCNC(=O)c2c(O)c3ccccc3n(C)c2=O)cc1,i,8.9%,u,5.9,u,36.8*
